Screening results as filed in PubChem.
Most compounds without a hit are left out; they make up all but 9.3% or so of the library.
VACV mCherry inh – vaccinia inhibition (mCherry reporter); Potency, µM (top dose mostly 36.5 µM), inactives show top-dose activity change, negative = inhibition, actives largely listed as inhibitors; actives 0.63% (n = 310,000); AID 720579; Vaccinia virus mCherry reporter infection, fluorescence; calls by dose curve; tested in A549 cells; note: potency is the fitted concentration of half-maximal effect; % is set by controls: 0 for no effect and ±100 for the full control effect; nearly all actives have a fitted effect of over 35% in size
HCV inhibitor – inhibitors of hepatitis C virus infection; Huh7.5.1 HCVcc-Cre infection, luciferase reporter, 44 h; Potency, µM (top dose mostly 41.8 µM), for the others: at the highest dose activity change, negative = inhibition, usual class: inhibitors; actives 3.4% (n = 340,000); note: potency is the fitted concentration of half-maximal effect; % is set by controls: 0 for no effect and ±100 for the full control effect
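After 44 h co-culture of compound, cells and HCVcc-Cre (~0.5 moi), substrate is added for 15 min at room temperature and luciferase measured over 15 sec. Cells were seeded at 1,000/well and pre-cultured 4 h.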
Vaccinia Venus – inhibitors of vaccinia virus (Venus reporter) | Vaccinia virus Venus reporter expression, fluorescence | Potency, µM (titrated, usually from 36.5 µM), without a hit: at the top dose activity change, negative = inhibition, hits mostly inhibitors | actives 0.46% (n = 330,000); calls by dose curve; tested in A549 cells; note: potency is the fitted concentration of half-maximal effect; % is set by controls: 0 for no effect and ±100 for the full control effect; nearly all actives have a fitted effect of over 30% in size
HCMV inh – blocks human cytomegalovirus replication; HFF cells, HCMV-luciferase reporter, 72 h; stronger effect = lower value; activity change, negative = inhibition, % at 57.5 µM; actives 4.5% (n = 410,000); in the data active = activity change below about -60%; inconclusive = no clear call, values can overlap the other calls; inactive = above about -39%; note: % is set by controls: 0 for no effect and ±100 for the full control effect
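Luciferase read-out from HCMV-luciferase-infected HFFs (MOI 1 PFU/cell) 72 h post infection at 37C; compounds added after 16 h cell attachment; activity normalized between buffer-only basal and Salinomycin (10uM) inhibitor controls.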
Sm TGR inh – inhibitors of Schistosoma mansoni thioredoxin glutathione reductase; Potency, µM (highest dose often 114 µM), for inactives: at the highest dose activity change, negative = inhibition, usual class: inhibitors; actives 3% (n = 360,000); purified TGR, DTNB reduction, TNB absorbance 405 nm; Q962Y6; note: potency is the fitted concentration of half-maximal effect; % is set by controls: 0 for no effect and ±100 for the full control effect; nearly all actives have a fitted effect of over 60% in size
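Kinetic colorimetric format: TGR-catalysed, NADPH-driven DTNB reduction monitored via TNB absorbance. Enzyme dispensed at 20 nM; compound exposure 15 min at room temperature before reaction start.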
FMDV inh – antivirals against foot and mouth disease virus. FMDV antiviral cell-based qHTS. Potency, µM (highest dose often 57.9 µM), for the others: at the top dose activity change, negative = inhibition, usual class: inhibitors. actives 1.2% (n = 410,000); calls by dose curve; tested in HEK293T cells; note: read-out not given here; potency is the fitted concentration of half-maximal effect; % is set by controls: 0 for no effect and ±100 for the full control effect; nearly all actives have a fitted effect of over 45% in size
HCV inh confirm – confirmation of hepatitis C virus inhibitors | HCVcc-Cre infectious virus cell assay, luciferase, inhibition | Potency, µM (series often up to 41.8 µM), inactives show at the highest dose activity, negative = inhibition, hits mostly inhibitors | shares compounds with HCV inhibitor | actives 78% (n = 640); note: potency is the fitted concentration of half-maximal effect; nearly all actives have a fitted effect of over 80% in size
HCV cytotox – counter-screen for HCV inhibitors: host cell cytotoxicity; shares compounds with HCV inhibitor; HCV host cell line cytotoxicity counterscreen; Potency, µM (top dose mostly 41.8 µM), without a hit: top-dose activity change, negative = cytotoxicity, most hits filed as inhibitors; actives 22% (n = 640); AID 720576;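 note: potency is the fitted concentration of half-maximal effect; 44 h compound exposure; % is set by controls: 0 for no effect and ±100 for the full control effect; nearly all actives have a fitted effect of over 55% in size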
Active calls of the source: *. Unless noted, calls come from the whole dose curve; as a rule, active = well fitted curve in the direction sought with a large enough effect; inconclusive = small, poorly fitted or top-dose-only effect, or another doubt; inactive = no such curve, though single readings can be large; an effect the other way counts as inactive or inconclusive.

Screening O=C(NC1c2ccccc2-c2ccccc21)c1ccco1 returned VACV mCherry inh inconclusive, HCV inhibitor inconclusive, Vaccinia Venus inconclusive, HCMV inh -17, Sm TGR inh 2%, FMDV inh -4%, HCV inh confirm 7.9µM* and HCV cytotox -93%.
For Cc1nn(Cc2ccc(Cl)cc2Cl)c(C)c1NC(=O)c1sc2ccccc2c1Cl the results were VACV mCherry inh -8%, HCV inhibitor -17%, Vaccinia Venus 1%, HCMV inh -29, Sm TGR inh inconclusive and FMDV inh -28%.
Screening CC1CC(C)C(=O)C(C(CC2CC(=O)NC(=O)C2)OC(=O)CC(=O)c2ccccc2)C1 (stereo not drawn) returned VACV mCherry inh 4µM*, HCV inhibitor 5µM*, Vaccinia Venus 1.8µM*, HCMV inh -98*, FMDV inh -24%, HCV inh confirm 13µM* and HCV cytotox 26%.
For C[C@@H](c1ccccc1)N1C[C@@H](COCc2ccccc2)Oc2cc(N3CCC[C@@H]3CO)ccc2S1(=O)=O the results were VACV mCherry inh -3%, Vaccinia Venus -4%, HCMV inh 16 and FMDV inh -1%.
`COc1c(C)oc2cc(O)ccc2c1=O` gave VACV mCherry inh -5%, HCV inhibitor 10%, Vaccinia Venus -11%, HCMV inh 0, Sm TGR inh 0% and FMDV inh -13%.
Cc1ccc(C(=O)CCNc2ccc(F)c(Cl)c2)o1 was read as HCV inhibitor 3.2µM*, HCMV inh 61, Sm TGR inh inconclusive, FMDV inh 17%, HCV inh confirm 2.8µM* and HCV cytotox -22%.
CCOc1ccc(S(=O)(=O)NCc2ccncc2)cc1 was read as HCV inhibitor inconclusive, HCMV inh -96*, Sm TGR inh -3%, FMDV inh -14%, HCV inh confirm 0.28µM* and HCV cytotox 0.25µM*.
For Cn1cc(CC(=O)N2CCN(c3ccc(Cl)cc3)CC2)c2ccccc21 the results were HCV inhibitor inconclusive, Vaccinia Venus inconclusive, HCMV inh 6, Sm TGR inh 2% and FMDV inh -16%.
For CCc1ccccc1NC(=S)/N=C(\N)Nc1nc(C)c2cc(C)ccc2n1 the results were VACV mCherry inh inconclusive, HCV inhibitor inconclusive, Vaccinia Venus inconclusive, HCMV inh inconclusive, Sm TGR inh -2%, FMDV inh -9%, HCV inh confirm 10µM* and HCV cytotox inconclusive.
For CCOc1cc(S(=O)(=O)n2cnc(C)c2)ccc1Cl the results were VACV mCherry inh -13%, HCV inhibitor 5%, Vaccinia Venus -17%, HCMV inh inconclusive and FMDV inh 23%.
Screening O=C(COc1ccccc1)Nc1cccc(-c2cn3cccnc3n2)c1 returned VACV mCherry inh -19%, HCV inhibitor -28%, Vaccinia Venus -7%, HCMV inh 28, Sm TGR inh 2% and FMDV inh -16%.
`Cc1cccc(N(C)S(=O)(=O)c2cc3c(cc2Cl)NC(=O)CO3)c1` gave VACV mCherry inh 4%, Vaccinia Venus -2%, HCMV inh -3, Sm TGR inh 1% and FMDV inh -15%.
Screening N#CC(C(=S)Nc1ccccc1)c1nc2ccccc2[nH]1 (stereo not drawn) returned HCV inhibitor -21%, HCMV inh -31, Sm TGR inh -7% and FMDV inh -9%.
For CCOc1ccc(CCNc2nc3c(c(=O)n(C)c(=O)n3C)n2CC)cc1OCC the results were HCV inhibitor 5.6µM*, HCMV inh -97*, Sm TGR inh -4%, FMDV inh -25%, HCV inh confirm 6.3µM* and HCV cytotox 14µM*.
`COc1ccccc1Nc1nc(C)cc(C)n1` gave VACV mCherry inh -2%, HCV inhibitor -20%, Vaccinia Venus -14%, HCMV inh -2, Sm TGR inh -23% and FMDV inh 13%.
`S=C(NCc1ccccc1)Nc1cccc2cnccc12` gave VACV mCherry inh -17%, HCV inhibitor 2µM*, Vaccinia Venus -16%, HCMV inh -87*, Sm TGR inh inconclusive, FMDV inh inconclusive, HCV inh confirm 7µM* and HCV cytotox 10µM*.
Screening c1ccc(C2Oc3ccccc3C3CC(c4cccs4)=NN32)cc1 (stereo not drawn) returned VACV mCherry inh -10%, HCV inhibitor 1%, Vaccinia Venus -8%, HCMV inh 160, Sm TGR inh inconclusive and FMDV inh 33%.
Screening COc1ccccc1CNC(=O)CC1Sc2ccccc2NC1=O (stereo not drawn) returned VACV mCherry inh -20%, HCV inhibitor 12%, Vaccinia Venus -4%, HCMV inh -23, Sm TGR inh -1% and FMDV inh -2%.
C/C(=N\NC(=O)C1COc2ccccc2O1)c1ccccn1 (stereo not drawn) was read as VACV mCherry inh 4.5µM*, HCV inhibitor 4.5µM*, Vaccinia Venus inconclusive, HCMV inh -102*, Sm TGR inh -5%, FMDV inh -3%, HCV inh confirm 11µM* and HCV cytotox inconclusive.
For COC(=O)C1=C(c2ccc3ccccc3c2)C[C@@H]2CC[C@H]1N2C(=O)N1CCCCC1 the results were VACV mCherry inh -15%, HCV inhibitor 7.9µM*, Vaccinia Venus inconclusive, HCMV inh -39, Sm TGR inh 33%, FMDV inh inconclusive, HCV inh confirm 11µM* and HCV cytotox 11µM*.
For Oc1ccc(Nc2nc(-c3ccccc3F)nc3ccccc23)cc1 the results were HCV inhibitor inconclusive, HCMV inh inconclusive, Sm TGR inh 0% and FMDV inh 0%.
Screening Cc1cc(C(=O)COC(=O)c2ccc(O)cc2O)c(C)n1-c1ccccc1 returned VACV mCherry inh inconclusive, HCV inhibitor inconclusive, Vaccinia Venus inconclusive, HCMV inh -12, Sm TGR inh 1%, FMDV inh -22%, HCV inh confirm 18µM* and HCV cytotox -35%.
`O=C(/C=C\c1ccc2c(c1)OCO2)Nc1c2c(nn1-c1ccc(Cl)cc1)CSC2` gave VACV mCherry inh inactive, HCV inhibitor inconclusive, Vaccinia Venus -17%, HCMV inh 6, Sm TGR inh -15%, FMDV inh -26%, HCV inh confirm 13µM* and HCV cytotox 13%.
